Shown are actives, neighbours in structure and some others; about 11% of the full set was active somewhere.
PNC assembly inh: blocks assembly of the perinucleolar compartment; PC3M PTB-GFP, PNC prevalence imaging, 16 h; stronger effect = lower value; activity change (PNC), negative = inhibition, % at 10 µM; 3.1% of 140,000 active; AID 2417;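 active = readout at or below -70, meaning at least 70% loss of cells showing the perinucleolar compartment, a nuclear body marking cancer cells; inconclusive = readout between -30 and a set limit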
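Compounds are pinned in duplicate onto adhered PC3M cells stably expressing GFP-tagged PTB and incubated 16 h at 37 C. Cells are then fixed, nuclei stained with Hoechst, and PNC-positive cells counted.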
ALDH1A1 inh: ALDH1A1 (human) enzyme inhibition. P00352. Purified ALDH1A1, NADH fluorescence, propionaldehyde substrate. Potency, µM (top dose mostly 75.3 µM), usual class: inhibitors. 7.3% of 220,000 active
Target sequence (P00352 whole entry, looked up): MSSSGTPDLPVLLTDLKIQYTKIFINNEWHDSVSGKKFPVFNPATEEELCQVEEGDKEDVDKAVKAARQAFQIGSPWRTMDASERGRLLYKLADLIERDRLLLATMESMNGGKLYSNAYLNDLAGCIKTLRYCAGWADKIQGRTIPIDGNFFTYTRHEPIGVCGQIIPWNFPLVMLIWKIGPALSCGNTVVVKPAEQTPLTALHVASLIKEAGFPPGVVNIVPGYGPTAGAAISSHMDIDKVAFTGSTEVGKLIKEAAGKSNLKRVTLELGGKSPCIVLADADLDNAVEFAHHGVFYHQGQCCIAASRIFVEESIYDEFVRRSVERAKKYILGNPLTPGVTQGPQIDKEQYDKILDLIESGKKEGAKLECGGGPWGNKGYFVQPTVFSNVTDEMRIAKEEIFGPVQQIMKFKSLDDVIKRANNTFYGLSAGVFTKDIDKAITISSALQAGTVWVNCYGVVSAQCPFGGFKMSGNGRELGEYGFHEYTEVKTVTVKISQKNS
HPGD inh: HPGD (human) dehydrogenase inhibition; AID 894; Potency, µM, most hits filed as inhibitors; purified HPGD, NADH fluorescence kinetic, PGE2 substrate; 4.3% of 150,000 active; P15428
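NADH formation kinetics: reaction with 30 uM PGE2 and 1 mM NAD+ (final), 20 nM enzyme, Tris-HCl pH 8 with Tween 20, after 15 min compound preincubation at room temperature. Fluorescence change, last versus first of five reads.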
Each line names hits and unclear results; the compound was inactive in the other large screens. Unless noted, calls follow the shape of the dose curve; as a rule, active = well fitted inhibition curve with a large enough effect (not every such curve was filed as active); inconclusive = small, poorly fitted or top-dose-only effect, or another doubt; inactive = no such curve, though single readings can be large or run the other way.

CC(C)(C)n1nc2c(c1NC(=O)c1ccc(Br)cc1)CS(=O)C2 (configuration not stated)	none
COc1ccc(C(=O)NC(C(=O)NCC(=O)Nc2c(C)cccc2C)C(C)C)cc1 (configuration not stated)	none
NC[C@@H]1O[C@H](O[C@H]2[C@H](O)[C@H](O[C@@H]3O[C@H](CO)[C@@H](O)[C@H](N)[C@@H]3O)[C@@H](N)C[C@H]2N)[C@@H](O)[C@H](O)[C@@H]1O	none (no result: PNC assembly inh)
COc1ccc(C(=O)Nc2cc(OC)ccc2OC)cc1	none
COc1ccccc1/C=C/C(=O)N1CCC(c2ccccc2)C1 (configuration not stated)	none
COC(=O)c1c(SCc2ccc(C#N)cc2)nc(=O)[nH]c1C	none (no result: PNC assembly inh, HPGD inh)
COc1ccc(Oc2ncc3ncc(=O)n(Cc4cccs4)c3n2)cc1	ALDH1A1 inh inconclusive (no result: PNC assembly inh)
CCN(CC)S(=O)(=O)c1ccc(S(=O)(=O)N(CC(=O)Nc2ccccc2)Cc2ccco2)cc1	ALDH1A1 inh 8.9µM
Nc1nc(Cl)cc(NCCO)n1	none (no result: PNC assembly inh)
CCOc1ccccc1NC(=O)CCCN1C(=S)NC(C)(C)CC1C (configuration not stated)	PNC assembly inh inconclusive
O=C(O)CC12CC3CC(C1)CC(n1cncn1)(C3)C2	none (no result: PNC assembly inh, HPGD inh)
COc1ccc(CNC(=O)c2cc(-c3ccncc3)nc3c(C)cc(C)cc23)cc1OC	none (no result: PNC assembly inh, HPGD inh)
COc1ccccc1-c1cc(C(=O)Nc2cc(C)nn2-c2ccccc2)no1	PNC assembly inh -129
O=C(CCn1cccc1)NC1CCCc2ccccc21 (configuration not stated)	PNC assembly inh inconclusive
COc1ccc(NC(=O)NN(C(=O)c2ccccc2)C(C)(C)C)cc1	PNC assembly inh inconclusive
C=CCOC(=O)C1=C(C)NC(=S)NC1/C=C/c1ccccc1 (configuration not stated)	ALDH1A1 inh 0.045µM
C#CCCCO/N=C1/[C@H]2O[C@@H]2[C@@H](O)[C@H]2[C@H]1CCn1c(=O)n(-c3ccccc3)c(=O)n12	none (no result: PNC assembly inh, HPGD inh)
CC1Cn2c(COc3ccccc3)nnc2S1 (configuration not stated)	none
COc1ccc2ccccc2c1C1CC(=O)N2CN(C)CSC2=C1C#N (configuration not stated)	ALDH1A1 inh 8.9µM, HPGD inh 6.3µM
CN(CCNC(=O)c1cn(C)c2ccc(S(=O)(=O)N(C)C)cc2c1=O)CCc1ccccc1	none
Cc1ccccc1N(C(=O)Cn1nnc(-c2cccs2)n1)C(C(=O)NCCC(C)C)c1ccco1 (configuration not stated)	none
CC(=O)[C@@H]1[C@@H]2C(=O)N(Cc3ccccc3)C(=O)[C@@H]2C2c3ccccc3C=CN21 (some centres not stated)	ALDH1A1 inh 20µM, HPGD inh inconclusive
CCc1cc2c(=O)n(Cc3ccco3)c(SCC(=O)N3CCCc4ccccc43)nc2s1	ALDH1A1 inh 4.5µM
S[C@@H]1CCCN(Cc2ccccc2)C1	none (no result: PNC assembly inh)
CCN(CC)CCN1C(=O)C(=O)/C(=C(/O)c2c(C)[nH]c(C(=O)OC)c2C)C1c1ccc(C)o1 (configuration not stated)	none (no result: PNC assembly inh, HPGD inh)
CN(C)Cc1ccc(C(C)(C)C)cc1-c1cc(C(C)(C)C)ccc1CN(C)C	none (no result: PNC assembly inh)
COC(=O)N[C@H](C[N+](=O)[O-])c1cccc(C)c1	none (no result: PNC assembly inh)
O=C(NCCn1ccc2ccccc21)c1ccc(S(=O)(=O)N2CCCCC2)cc1	PNC assembly inh -81.1, ALDH1A1 inh inconclusive, HPGD inh inconclusive
CC(=O)Nc1cccc(C(=O)N/N=C/c2ccccc2F)c1	HPGD inh 35µM
Cc1ccc(NC(=S)NNC(=O)c2ccc(N3CCOCC3)c([N+](=O)[O-])c2)cc1Cl	ALDH1A1 inh 7.9µM
CCOC(=O)c1c(NC(=O)CN2CCOCC2)sc2c1CC(C)(C)OC2	PNC assembly inh inconclusive, ALDH1A1 inh 14µM
Cc1cc(=S)[nH]c2ccccc12	ALDH1A1 inh inconclusive, HPGD inh 14µM
COc1ccc(C2=Nn3c(nnc3-c3ccncc3)SC2)cc1OC	ALDH1A1 inh inconclusive, HPGD inh inconclusive
COc1cccc(/C=C/C(=O)OCC(=O)Nc2cccc(S(=O)(=O)N3CCCCC3)c2)c1OC	ALDH1A1 inh inconclusive, HPGD inh inconclusive
COc1ccc(C(CC(=O)NCc2ccccc2)Sc2n[nH]c(-c3ccc(Cl)cc3)n2)cc1 (configuration not stated)	none
COc1ccc(N=C2SC(CC(=O)Nc3ccccc3)C(=O)N2CC2CCCO2)cc1 (configuration not stated)	ALDH1A1 inh inconclusive
O=C(Nc1ccc(C(=O)N2CCCCC2)cc1)C1CCCCC1	ALDH1A1 inh inconclusive, HPGD inh 2µM

High-throughput results from PubChem BioAssay.
